Values joined by “and” are separate entries in the source; they are usually repeats but may differ in a detail not shown here. Equal entries are not always repeated. This is part of a sample that, as a whole, favours compounds with a hit. Of some 83,000 tested, about 20% had one in any assay.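 For each line, cells grew in 96-well plates with the test compound present at a single concentration for 48 hours.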 A number with no mark means an inactive call. Active and inactive are the calls of the source.
System: OVCAR-8 ovarian
Assay: NCI-60 one-dose screen, 48 h (100 = growth as untreated, 0 = no growth, -100 = all killed)
Settings: 10 µM
Experimental: Growth inhibition of the OVCAR-8 human tumor cell line is measured as a screen for anti-cancer activity. Cells are grown in 96 well plates and exposed to the test compound for 48 hours. Compounds are tested at a single concentration, which is 10^-5 M for most compounds. The reported endpoint is percent growth (GI% or GIPRCNT), where numbers from 0 - 100% represent growth inhibition, and numbers from -100% - 0 represent cell death. For example, a value of 40 represents 60% growth inhibition. A value of 0 means no net growth occurred over the course of the experiment. A value of -40 indicates 40% of cells at the beginning of the experiment died by the end of the experiment. A value of -100 means all cells are dead at the end of the experiment.
NCI-60 Human Tumor Cell Lines Screen was performed using the standard one-dose NCI protocol, which is described in more detail at https://dtp.cancer.gov/discovery_development/nci-60/default.htm.
Compounds with GIPRCNT values below 10 were considered active. Activity score was based on GIPRCNT using the following formula: […]
Score is 0 for GIPRCNT values of 100 or above, 50 for GIPRCNT values of 0, and 100 for GIPRCNT values of -100.

| SMILES | growth [%] |
| --- | --- |
| CC(=O)/C=C/c1ccc(N(C)Cc2ccc(C(C)(C)C)cc2)cc1 | 92.4 |

Same assay, conditions: 10 µM unless noted

| SMILES | growth |
| --- | --- |
| Cc1c(C(C)(C)O)cn2ncnc(Oc3ccc(NC(=O)Nc4ccc(Cl)c(C(F)(F)F)c4)cc3)c12 | 49.1% |
| CC12OC(CC(O)C1O)n1c3ccccc3c3c4c(c5c6ccccc6n2c5c31)C(=O)N(CCN1CCOCC1)C4=O (stereo not given) | 17% |
| COc1ccc2c(c1)CCNC21C(=O)Nc2c(Br)cc(Br)cc21 (stereo not given) | 101% |
| COc1cc(OC)cc(-c2ccc(-c3ccc(C(=N)N)cn3)s2)c1 | 17.8% |
| COc1cccc(NC(=O)c2sc3nc(C)c(C(O)c4ccccc4)cc3c2N)c1 (stereo not given) | 8.45% (active) |
| Cc1ccc(C(=O)Nc2nc3c(s2)CN(Cc2ccccc2)CC3)cn1 | 95.7% |
| COc1cc(/C=C/C(=O)c2ccc(NC(=O)CSc3nnc(-c4cc(-c5ccccc5)nc5ccccc45)n3-c3ccccc3)cc2)cc(OC)c1OC | 86.9% |
| CCCN1C(=O)/C(=c2\sc3n(c2=O)C2C(NN=3)N(CC)C(=O)N2CC)c2ccccc21 (stereo not given) | 7.65% (active) |
| CCC(=C(c1ccc(OCCCN(C)C)cc1)c1ccc(OCCCN(C)C)cc1)c1ccc(Cl)cc1 | -76.3% (active) |
| COc1cc(-c2nc3occn3c2-c2ccnc(NCCCNS(=O)(=O)c3ccc(O)cc3)n2)ccc1F | 98.4% |
| Cc1ccc2[nH]c(=S)[nH]c(=O)c2c1 | 104% |
| Cc1ccc(-c2nc(SCC(=O)c3ccc(C#N)cc3)[nH]c(=O)c2C#N)cc1 | 96.3% |
| O=C(c1ccc(Nc2nccc(NCCCNc3ccnc4cc(Cl)ccc34)n2)cc1)N1CCCCC1 | 34% |
| N#C/C(=C\c1ccccc1Cl)c1cc2ccccc2[nH]1 | 96.4% |
| OCCN1CCN(CC/C=C2\c3ccccc3Sc3ccc(Cl)cc32)CC1 | 79.4% and 86.4% |
| OCCN1CCN(c2cc(-c3cccc(OC(F)(F)F)c3)nc3ccc(N4CCCC4)cc23)CC1 | 54.3% |
| CCCN1C(=O)/C(=c2\sc3n(c2=O)NC2C(N=3)N(CC)C(=O)N2CC)c2ccccc21 (stereo not given) | 35.7% |
| COc1ccc(Oc2nc(Nc3ccc(N4CCOCC4)cc3)ncc2NC(=O)c2cc(OC)cc(OC)c2)cc1 | 92.1% |
| C=C(C)[C@@H]1CC[C@]2(C(=O)N3CCN(C)CC3)CC[C@]3(C)[C@H](CC[C@@H]4[C@@]5(C)CC(CCCNC(C)=O)(CCCNC(C)=O)[C@H](OC(C)=O)C(C)(C)[C@@H]5CC[C@]43C)[C@@H]12 | 106% |

| SMILES | growth |
| --- | --- |
| O=C(N=Nc1c(O)[nH]c2ccccc12)Nc1ccc(Br)cc1 | 98.9% |
| C=C1C(=O)O[C@H]2[C@H]1CC/C(CNS(=O)(=O)c1ccc3ccccc3c1)=C\CC[C@@]1(C)O[C@@H]21 | -17.2% (active) |
| Cc1oc2c(Cc3ccc(NC(=O)c4ccc(Cl)cc4)cc3)ncnc2c1C(=O)NO | 98.5% |
| CC/C(=C(/c1ccc(O)cc1)c1ccc(OCCN2CCCCCC2)cc1)c1ccc(Cl)cc1 | 83.6% |
| Nc1nc(Nc2ccc(F)cc2)nn1C(=O)c1cc(Cl)ccc1Cl | 68.4% |
| CCOC(=O)c1cnn(-c2ccc(S(N)(=O)=O)cc2)c1N | 102% |
| COc1cc(/C=N/NC(=O)CCN2c3ccccc3Sc3ccccc32)cc(OC)c1OC | 86.5% |
| COc1ccc(-c2nnc3n(C)c(=O)c4ccccc4n23)cc1O | 25.2% |
| O=Nc1ccc(NO)c2ccccc12 | 97.9% and 87% |
| Cn1cc(-c2nonc2-c2cn(C)c3ccc(Br)cc23)c2ccccc21 | 36.8% |
| Cc1ccc(-c2nc3nc(-c4ccc(F)cc4)nc(N4CCCNCC4)c3o2)cc1 | -74.8% (active) |
| COc1ccc(-c2cc(-c3cccnc3)nc3sc4c(Cl)nnnc4c23)cc1OC | 91.4% |
| Cc1ccc(-c2nc3nc(-c4ccc(Br)cc4)nc(N4CCCNCC4)c3o2)cc1 | -45.6% (active) |
| CCOC(=O)c1ccc(Nc2ncnc3c2cnn3-c2cccc(F)c2)cc1 | 98.3% |
| N=C(N)SCc1c2ccccc2c(CSC(=N)N)c2ccccc12 | 60.7% |
| N#CC1C(=O)c2ccccc2C1c1ccccc1 (stereo not given) | 96.9% and 97.3% |
| O=C1CCc2c(sc3[nH]c(=S)n(Cc4ccc(Cl)cc4)c(=O)c23)C1 | 7.83% (active) |
| Nc1nc2ccccc2c2c(=O)c3ccc(Cl)cc3sc12 | 103% |
| CCN(CC)CCOc1ccccc1C | 102% |

Same assay, conditions: 100 µM

| SMILES | growth |
| --- | --- |
| CC(=O)/C=C/c1ccc(N(C)Cc2ccc(C(C)(C)C)cc2)cc1 | -54.8% (active) |

From PubChem BioAssay (NCI)
